In assay [1] the target is Transient receptor potential cation channel subfamily V member 1 (Homo sapiens) (UniProt Q8NER1). Nature of the assay: HTS Assay for Compounds that Act as Enhancers of the Vanilloid Receptor 1 (AID 488979). Also: 0% is about no effect. Summed up: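 Calcium influx kinetics via Fluo-8 (480/520 nm) in TRPV1-expressing cells, 2000/well cultured overnight at 35.5C. Compound-alone read 3 min (agonist phase), followed by EC20 capsaicin challenge for 2 min (enhancer phase).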

The target of assay [2] is Thyrotropin receptor (Homo sapiens) (UniProt P16473). The assay can be described thus: qHTS Assay for Antagonists of the Thyroid Stimulating Hormone Receptor (AID 488980). Also: series mostly up to about 58 µM; 0% is about no effect. A digest of the protocol:
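TSHR-HEK293 cells; 70 uM RO 20-1724 PDE inhibitor; compound + EC80 TSH (4 nM final); anti-cAMP cryptate antibody/cAMP-d2 in lysis buffer, 30 min RT; HTRF 665/620 nm read.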
Background: In qHTS, concentration-response curves come from the screen itself.

For assay [3], the target named is D(1A) dopamine receptor (Homo sapiens) (UniProt P21728). The assay can be described thus: HTS Assay for Allosteric Agonists of the Human D1 Dopamine Receptor: Primary Screen for Agonists (AID 488981). Also: 0% is about no effect. A digest of the protocol:
(§1)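 Calcium flux in an inducible, force-coupled HEK293 Trex D1 line (overnight at 30 C): agonist mode is the 180 s kinetic read after compound; potentiator mode is the following 180 s read after dopamine at EC20.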

Assay [4] has the same target. Nature of the assay: HTS Assay for Allosteric Agonists of the Human D1 Dopamine Receptor: Primary Screen for Potentiators (AID 488982). Also: 0% is about no effect. A digest of the protocol: as §1
For assay [5] the target is unchanged. Nature of the assay: HTS Assay for Allosteric Agonists of the Human D1 Dopamine Receptor: Primary Screen for Antagonists (AID 488983).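 Also: calcium flux response to an EC80 dopamine challenge measured with no-wash dye; nearly all actives have a fitted effect of over 65% in size.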 Also: potency is read from the fitted curve at half-maximal effect. Summed up: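 Screening of inducible HEK293 T-REx D1 cells: compound first, EC80 dopamine 180 s later, each phase read kinetically for calcium over 180 s.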
Assay [6] in a line: Validation screen for small molecules that induce genotoxicity in human embryonic kidney (HEK293T) cells expressing luciferase-tagged ELG1 (AID 493106). Also: 0% is about no effect. Summed up:
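Reporter-gene quantitative HTS in HEK293T cells carrying luciferase-tagged ELG1, whose level climbs under genotoxic stress. Compound exposure lasts 16 hr at 37 °C before luciferase detection.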

Assay [7] addresses Thyrotropin-releasing hormone receptor (Homo sapiens) (UniProt P34981). The assay can be described thus: qHTS for Small Molecule Agonists and Allosteric Enhancers of Human TRH Receptor: Validation Screen for Agonists (AID 493127;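 active = calcium activation more than 3 SD above the typical response in the agonist read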;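 also: intracellular calcium rise by fluo-8 fluorescence before TRH EC20 addition; 0% is about no effect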). The settings on record: TRH receptor agonist cell assay; at 2 µM; stronger effect = higher value. A digest of the protocol:
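Gq-coupled calcium mobilization in TRHR cells after compound addition, monitored kinetically with fluo-8 dye on an FDSS reader.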

Assay [8] in a line: Nrf2 qHTS screen for inhibitors: Validation (AID 493153; active = well fitted inhibition curve with a large enough effect in the main read-out, with a control signal flat, not every such curve was filed as active). The settings on record: Potency: luciferase luminescence; viability change: measured here: cytotoxicity max response. A digest of the protocol:
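Dose-response validation uses reporter A549 cells with firefly luciferase under an antioxidant response element. Compounds stay on cells 18-24 h at 37°C, and luminescence indicates Nrf2-driven transcription.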

Assay [9] is described as follows: qHTS for Inhibitors of Cell Surface uPA Generation: Validation Assay (AID 493164).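 Also: RAW 264.7 macrophage cells exposed to compound for 18 h; 0% is about no effect.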 Summed up: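 RAW 264.7, 4000 cells/well, o/n plating; cpd 7-pt 1:5 dilution 2.45 nM–38.3 uM final; 18 h, 37 C/5% CO2; ATP-Lite, 5 s luminescence exposure.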
A short description of assay [10]: Validation screen for small molecules that induce DNA re-replication in SW480 colon adenocarcinoma cells (AID 504364). Also: 0% is about no effect. A digest of the protocol:
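Cells are treated 48 hr with test compound, stained 40 min with Hoechst at 37 C, and scanned for nuclear fluorescence; compounds inducing re-replication increase nuclei with elevated intensity.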

The target in assay [11] is Peptidyl-prolyl cis-trans isomerase NIMA-interacting 1 (Homo sapiens) (UniProt Q13526). Nature of the assay: qHTS Validation Assay to Find Inhibitors of Pin1 (AID 504536; active = well fitted inhibition curve with a large enough effect in the polarisation, with a control signal flat, not every such curve was filed as active; the % refers to the polarisation; also: potency is read from the fitted curve at half-maximal effect). Summed up:
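Fluorescence polarization competition: compounds (titration) displace HiFluor-488-labeled Pin1-1b peptide from Pin1 (0.3 uM final) in pH 7.5 HEPES buffer with DTT, 10 min at room temperature; %Activity normalized to no-enzyme wells, curves fitted.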

Assay [12] deals with Phosphoglycerate kinase, glycosomal (Trypanosoma brucei brucei) (UniProt P07378). The assay can be described thus: qHTS Validation Assay to Find Inhibitors of Phosphoglycerate Kinase (AID 504547). Also: potency is read from the fitted curve at half-maximal effect. A digest of the protocol:
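Inhibition of the enzyme is judged by a Kinase-Glo Plus luminescent signal following a one-hour incubation at room temperature. Because 1,3-BPG is unstable, it is made in situ by GAPDH at 100nM final; no-PGK wells define the baseline.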

Assay [13] has as its target phosphoglycerate mutase (Leishmania major) (UniProt Q4Q090). Nature of the assay: qHTS Validation Assay to Find Inhibitors of Phosphoglycerate Mutase (AID 504548). Also: series mostly up to about 58 µM; % is scaled to controls: 0 for no effect and ±100 for the full control effect. The settings on record: Potency: inhibition qHTS. Summed up:
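Lm PGAM at 1.25 nM final with substrate in 100 mM TEA pH 7.6, 5 mM MgCl2, 0.01% Tween-20; 45 min at room temperature. Kinase-GloPlus added, 10 min, end-point luminescence read.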

In assay [14] the target is Ubiquitin carboxyl-terminal hydrolase 1 (Homo sapiens) (UniProt O94782). The assay can be described thus: Inhibitors of USP1/UAF1: Pilot qHTS (AID 504865). Also: nearly all actives have a fitted effect of over 35% in size. Also: potency is read from the fitted curve at half-maximal effect. Summed up:
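1nM USP1/UAF1 + cpd, 15 min RT; start w/ Ub-Rho 150nM final; kinetic FL 480/540 nm, 6 reads q60 s. Buffer 50mM HEPES pH 7.8, 0.5mM EDTA, 1mM TCEP, 0.01% Tween-20, 0.1 mg/ml BSA.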

The target of assay [15] is Galactokinase (Homo sapiens) (UniProt P51570). The assay can be described thus: qHTS Validation Assay for Inhibitors of Human Galactokinase (GALK) (AID 493189). Also: potency is read from the fitted curve at half-maximal effect. Summed up:
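Luminescence from leftover ATP (Kinase-Glo Plus, 10 min) served as read-out after a 1 h room-temperature reaction of 5 nM GALK, 100 uM galactose and 35 uM ATP at pH8.0.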

A short description of assay [16]: qHTS for Inhibitors of ATXN expression: Validation (AID 588378). Also: series mostly up to about 57 µM; % is scaled to controls: 0 for no effect and ±100 for the full control effect; nearly all actives have a fitted effect of over 75% in size. Summed up: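 Cells: HEK293-ATXN2-FFLuc, phenol-red free DMEM, 2 h attachment. Compound pin-transfer, 24 h, 37 degrees C, 5% CO2. CellTiter-Fluor 30 min, Ex405/Em525; Bright-Glo 5 min, luminescence 2 s exposure.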
Assay [17] is described as follows: qHTS for Inhibitors of ATXN expression: Validation of Cytotoxic Assay (AID 588349).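 Also: cells exposed to compound for 72 hr; % is scaled to controls: 0 for no effect and ±100 for the full control effect.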 A digest of the protocol:
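HEK293, compound dose series, 72 hr / 37 degrees C; viability via CellTiter Glo (intracellular ATP).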

Data on 8 compounds can be found in PubChem BioAssay (NCATS).

Inconclusive results are not listed. Calls of active or inactive are those of the source. Unless noted, calls follow the shape of the dose curve; as a rule, active = well fitted curve in the direction sought with a large enough effect; inconclusive = small, poorly fitted or top-dose-only effect, or another doubt; inactive = no such curve, though single readings can be large; an effect the other way counts as inactive or inconclusive.

Sequence of Peptidyl-prolyl cis-trans isomerase NIMA-interacting 1 (Homo sapiens) (Q13526 whole entry, looked up): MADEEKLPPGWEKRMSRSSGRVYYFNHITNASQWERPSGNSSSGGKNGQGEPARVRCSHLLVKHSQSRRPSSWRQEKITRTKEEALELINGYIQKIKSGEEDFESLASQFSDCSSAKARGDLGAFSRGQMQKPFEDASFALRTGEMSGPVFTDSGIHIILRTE
Sequence of D(1A) dopamine receptor (Homo sapiens) (P21728 whole entry, looked up): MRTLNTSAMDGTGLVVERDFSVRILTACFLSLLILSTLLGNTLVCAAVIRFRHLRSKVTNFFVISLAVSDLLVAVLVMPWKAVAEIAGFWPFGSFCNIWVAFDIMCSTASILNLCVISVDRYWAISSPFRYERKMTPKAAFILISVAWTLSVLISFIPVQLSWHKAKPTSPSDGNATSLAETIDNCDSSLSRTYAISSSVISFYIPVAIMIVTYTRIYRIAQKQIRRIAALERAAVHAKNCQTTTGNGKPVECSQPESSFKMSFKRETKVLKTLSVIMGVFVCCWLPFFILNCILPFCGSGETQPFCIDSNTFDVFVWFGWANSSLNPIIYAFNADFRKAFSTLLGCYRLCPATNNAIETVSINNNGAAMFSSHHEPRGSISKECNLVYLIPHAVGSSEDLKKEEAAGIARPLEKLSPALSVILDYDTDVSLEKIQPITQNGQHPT
Sequence of Thyrotropin-releasing hormone receptor (Homo sapiens) (P34981 whole entry, looked up): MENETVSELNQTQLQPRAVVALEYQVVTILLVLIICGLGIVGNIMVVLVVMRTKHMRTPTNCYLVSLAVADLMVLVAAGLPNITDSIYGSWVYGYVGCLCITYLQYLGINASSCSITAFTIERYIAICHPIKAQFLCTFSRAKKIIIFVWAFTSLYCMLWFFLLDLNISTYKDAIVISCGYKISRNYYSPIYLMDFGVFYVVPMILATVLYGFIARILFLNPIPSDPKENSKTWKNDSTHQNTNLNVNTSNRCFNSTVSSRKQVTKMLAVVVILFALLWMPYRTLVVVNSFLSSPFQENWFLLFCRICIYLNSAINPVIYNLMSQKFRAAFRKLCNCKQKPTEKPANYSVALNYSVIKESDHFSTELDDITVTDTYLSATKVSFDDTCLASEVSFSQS
Sequence of Transient receptor potential cation channel subfamily V member 1 (Homo sapiens) (Q8NER1 whole entry, looked up): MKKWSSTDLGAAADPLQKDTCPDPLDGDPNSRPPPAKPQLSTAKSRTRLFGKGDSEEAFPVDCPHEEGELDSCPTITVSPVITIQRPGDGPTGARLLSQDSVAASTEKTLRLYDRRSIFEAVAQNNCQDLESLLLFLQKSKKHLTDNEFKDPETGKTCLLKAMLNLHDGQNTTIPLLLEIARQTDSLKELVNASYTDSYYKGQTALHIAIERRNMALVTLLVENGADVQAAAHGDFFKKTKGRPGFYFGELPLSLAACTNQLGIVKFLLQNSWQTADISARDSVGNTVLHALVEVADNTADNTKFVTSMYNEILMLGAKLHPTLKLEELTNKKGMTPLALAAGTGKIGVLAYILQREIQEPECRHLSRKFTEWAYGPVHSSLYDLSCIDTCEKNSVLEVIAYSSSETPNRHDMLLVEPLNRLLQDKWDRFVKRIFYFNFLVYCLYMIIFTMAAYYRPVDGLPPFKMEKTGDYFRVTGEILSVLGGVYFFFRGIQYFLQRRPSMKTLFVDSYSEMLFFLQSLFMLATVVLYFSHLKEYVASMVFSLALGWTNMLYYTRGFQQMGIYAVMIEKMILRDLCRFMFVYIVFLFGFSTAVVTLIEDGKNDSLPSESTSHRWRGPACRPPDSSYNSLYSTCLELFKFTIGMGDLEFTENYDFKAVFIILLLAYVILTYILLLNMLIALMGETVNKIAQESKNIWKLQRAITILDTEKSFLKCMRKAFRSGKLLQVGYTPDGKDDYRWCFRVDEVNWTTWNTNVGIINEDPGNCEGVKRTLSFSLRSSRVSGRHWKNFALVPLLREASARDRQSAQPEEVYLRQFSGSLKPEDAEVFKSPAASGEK
Sequence of Galactokinase (Homo sapiens) (P51570 whole entry, looked up): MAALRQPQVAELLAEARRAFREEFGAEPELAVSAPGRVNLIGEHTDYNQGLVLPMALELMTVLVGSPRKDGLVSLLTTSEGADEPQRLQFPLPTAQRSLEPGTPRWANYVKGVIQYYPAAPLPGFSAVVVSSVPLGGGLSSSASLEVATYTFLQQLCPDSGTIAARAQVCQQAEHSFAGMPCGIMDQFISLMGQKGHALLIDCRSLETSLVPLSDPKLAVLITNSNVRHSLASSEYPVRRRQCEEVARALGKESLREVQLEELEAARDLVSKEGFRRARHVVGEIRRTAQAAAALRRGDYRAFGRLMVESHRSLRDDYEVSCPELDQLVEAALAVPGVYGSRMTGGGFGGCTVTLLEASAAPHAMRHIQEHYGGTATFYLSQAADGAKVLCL
Sequence of Ubiquitin carboxyl-terminal hydrolase 1 (Homo sapiens) (O94782 whole entry, looked up): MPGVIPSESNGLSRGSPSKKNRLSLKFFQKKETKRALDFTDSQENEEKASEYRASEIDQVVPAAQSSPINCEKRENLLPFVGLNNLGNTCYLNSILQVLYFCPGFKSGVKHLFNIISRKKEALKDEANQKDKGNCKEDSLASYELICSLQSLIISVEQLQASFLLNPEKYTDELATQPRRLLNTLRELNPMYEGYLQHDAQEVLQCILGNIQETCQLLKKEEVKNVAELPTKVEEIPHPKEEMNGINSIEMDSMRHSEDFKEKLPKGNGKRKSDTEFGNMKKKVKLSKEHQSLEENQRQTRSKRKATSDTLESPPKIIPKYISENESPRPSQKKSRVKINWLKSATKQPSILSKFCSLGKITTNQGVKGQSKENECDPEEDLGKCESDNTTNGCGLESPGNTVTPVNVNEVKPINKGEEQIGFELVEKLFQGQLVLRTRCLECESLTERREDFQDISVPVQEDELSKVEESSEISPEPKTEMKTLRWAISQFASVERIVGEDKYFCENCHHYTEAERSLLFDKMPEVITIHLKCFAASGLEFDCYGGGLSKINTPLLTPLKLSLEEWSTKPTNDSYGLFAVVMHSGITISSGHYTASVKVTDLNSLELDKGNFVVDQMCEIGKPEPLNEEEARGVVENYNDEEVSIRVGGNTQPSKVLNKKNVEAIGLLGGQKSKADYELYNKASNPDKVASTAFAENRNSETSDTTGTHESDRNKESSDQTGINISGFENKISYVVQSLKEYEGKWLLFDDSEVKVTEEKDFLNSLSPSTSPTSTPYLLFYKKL
Sequence of Thyrotropin receptor (Homo sapiens) (P16473 whole entry, looked up): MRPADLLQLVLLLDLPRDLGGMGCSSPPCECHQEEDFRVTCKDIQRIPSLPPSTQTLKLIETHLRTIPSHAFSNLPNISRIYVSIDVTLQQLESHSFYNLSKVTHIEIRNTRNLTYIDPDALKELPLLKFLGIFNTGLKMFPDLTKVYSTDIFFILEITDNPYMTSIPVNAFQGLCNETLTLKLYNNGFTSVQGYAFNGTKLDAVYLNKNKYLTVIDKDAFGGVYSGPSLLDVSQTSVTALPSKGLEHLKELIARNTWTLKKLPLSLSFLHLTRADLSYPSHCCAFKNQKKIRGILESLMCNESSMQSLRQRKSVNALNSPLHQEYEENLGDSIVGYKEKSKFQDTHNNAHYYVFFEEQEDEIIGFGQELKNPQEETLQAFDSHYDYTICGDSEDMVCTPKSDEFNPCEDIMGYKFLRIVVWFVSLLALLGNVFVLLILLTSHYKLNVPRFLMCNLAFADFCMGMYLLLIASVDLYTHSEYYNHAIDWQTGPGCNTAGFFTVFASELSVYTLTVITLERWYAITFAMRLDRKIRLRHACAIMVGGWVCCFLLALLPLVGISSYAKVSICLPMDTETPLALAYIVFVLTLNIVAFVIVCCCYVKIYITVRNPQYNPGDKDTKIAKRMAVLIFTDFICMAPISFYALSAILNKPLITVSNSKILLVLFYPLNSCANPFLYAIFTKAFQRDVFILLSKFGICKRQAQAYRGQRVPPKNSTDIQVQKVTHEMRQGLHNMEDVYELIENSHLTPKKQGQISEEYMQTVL
Sequence of Phosphoglycerate kinase, glycosomal (Trypanosoma brucei brucei) (P07378 whole entry, looked up): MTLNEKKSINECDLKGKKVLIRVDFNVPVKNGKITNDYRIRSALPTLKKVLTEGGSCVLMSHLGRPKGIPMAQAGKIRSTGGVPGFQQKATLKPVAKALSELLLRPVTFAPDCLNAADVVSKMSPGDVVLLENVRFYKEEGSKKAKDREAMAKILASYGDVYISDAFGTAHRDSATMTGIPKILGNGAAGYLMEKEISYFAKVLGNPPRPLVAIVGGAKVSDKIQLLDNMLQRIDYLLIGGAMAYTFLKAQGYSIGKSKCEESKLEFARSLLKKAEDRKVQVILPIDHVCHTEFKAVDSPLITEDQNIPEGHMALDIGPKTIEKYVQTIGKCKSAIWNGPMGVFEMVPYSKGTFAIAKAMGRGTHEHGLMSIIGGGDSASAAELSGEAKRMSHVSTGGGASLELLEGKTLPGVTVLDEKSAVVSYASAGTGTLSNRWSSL
Sequence of phosphoglycerate mutase (Leishmania major) (Q4Q090 1-553): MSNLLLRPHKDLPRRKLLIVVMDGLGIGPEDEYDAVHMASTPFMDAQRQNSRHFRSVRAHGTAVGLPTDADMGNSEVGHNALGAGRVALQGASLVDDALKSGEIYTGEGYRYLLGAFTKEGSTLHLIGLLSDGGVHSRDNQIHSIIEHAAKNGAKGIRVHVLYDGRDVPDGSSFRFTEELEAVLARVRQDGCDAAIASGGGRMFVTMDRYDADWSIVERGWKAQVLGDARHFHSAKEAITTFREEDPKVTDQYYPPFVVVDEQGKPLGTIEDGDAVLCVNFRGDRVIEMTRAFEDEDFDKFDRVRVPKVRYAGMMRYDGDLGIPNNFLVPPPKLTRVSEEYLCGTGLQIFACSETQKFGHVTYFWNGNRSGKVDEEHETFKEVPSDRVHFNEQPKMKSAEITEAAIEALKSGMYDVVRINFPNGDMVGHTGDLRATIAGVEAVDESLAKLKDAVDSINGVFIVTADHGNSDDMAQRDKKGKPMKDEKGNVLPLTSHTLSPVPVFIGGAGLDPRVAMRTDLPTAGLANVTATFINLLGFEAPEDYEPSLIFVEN

On to `NCC(O)C1CCCCCCC1` (configuration not stated), for which the outcome in assay [1], in [2] and in assay [9] was inactive. Further, the Potency entry in [3], in [4], in assay [5], in assay [6], in assay [8] and in assay [10] was “inactive” in each case. The Potency entry in [11], in assay [12], in assay [13] and in assay [14] was “inactive” throughout. The activation in assay [7] was 1% (inactive). The viability change in assay [8] came to 3.56%.

On to `O=C(O)C1=CC(=C(c2ccc(O)c(C(=O)O)c2)c2ccc(O)c(C(=O)O)c2)C=CC1=O`, for which the result in assay [1], in [2] and in assay [9] was inactive. In addition, the Potency result in [3], in assay [4], in [5], in assay [6], in assay [8] and in assay [10] was “inactive” each time. In [16], the Potency entry was “inactive”. Also, the activation in assay [7] is 1% (inactive). In addition, the viability change in assay [8] is -5.86%. The Potency was 14.1 µM (active) in assay [15], 0.675 µM (active) in [11], 0.0757 µM (active) in assay [12] and 8.91 µM (active) in assay [14].

On to `CC(C)C[C@H](NC(=O)[C@H](O)[C@H](N)Cc1ccccc1)C(=O)O`, for which the result in assay [1], in assay [2] and in assay [9] was inactive. Also, the Potency result in [3], in assay [4], in assay [5], in assay [6], in assay [8] and in [15] was “inactive” in each case. In addition, the Potency result in assay [10], in assay [11], in [12], in assay [13], in [14] and in assay [17] was “inactive” in each case. For the same compound, the Potency result in assay [16] is “inactive”. For the same compound, the activation in assay [7] is -0.0625% (inactive). Also, the viability change in assay [8] was 5.98%.

Consider `CCCCCCCCCCCCCCC[C@H](O)[C@H](N)CO`, for which the outcome in [1] and in assay [2] was inactive. In addition, the Potency entry in assay [3], in [4], in assay [5], in assay [6], in assay [8] and in assay [15] was “inactive” throughout. The Potency entry in assay [11], in [12], in [13], in [17] and in [16] was “inactive” each time. In [7], the activation is 1.44% (inactive). Also, the viability change in [8] was found to be 2.23%. Moreover, the Potency in assay [14] was 79.4 µM (active).

As for `N[C@@H](CCC(=O)N[C@H](CSN=O)C(=O)NCC(=O)O)C(=O)O`, the result in [1], in assay [2] and in [9] was inactive. For the same compound, the Potency result in [3], in [4], in assay [5], in [6], in [8] and in assay [15] was “inactive” in each case. Also, the Potency entry in assay [10], in [11], in assay [12], in assay [13], in [14] and in assay [17] was “inactive” throughout. In addition, the Potency result in assay [16] is “inactive”. Further, in assay [7], the activation was 1.31% (inactive). Further, in assay [8], the viability change was found to be 5.63%.

Regarding `O=c1oc(Cl)c(Cl)c2ccccc12`, the outcome in assay [1], in [2] and in assay [9] was inactive. Besides, the Potency entry in [3], in assay [4], in assay [5], in assay [6], in assay [8] and in assay [15] was “inactive” each time. Also, the Potency result in assay [10], in [11], in [12], in [13], in assay [17] and in assay [16] was “inactive” throughout. Besides, in [7], the activation is -4.69% (inactive). Further, the viability change in assay [8] was -4.81%.

Consider `CCCn1c(=O)c2[nH]c(C3CCCC3)nc2n(CCC)c1=O`, for which the outcome in assay [1], in assay [2] and in [9] was inactive. In addition, the Potency result in [3], in [4], in [5], in assay [6], in assay [8] and in assay [11] was “inactive” throughout. Further, the Potency entry in assay [12], in assay [13], in assay [14], in assay [17] and in [16] was “inactive” throughout. In addition, in assay [7], the activation was -3.88% (inactive). In assay [8], the viability change is -6.17%.

As to `CN1CCC2(CCN3CCc4c(oc5ccccc45)C3C2)N(C)C1=O` (configuration not stated), the result in [1], in assay [2] and in assay [9] was inactive. For the same compound, the Potency result in [3], in [4], in [6], in assay [15], in assay [10] and in assay [11] was “inactive” throughout. Also, the Potency result in assay [12], in [13], in assay [14], in assay [17] and in [16] was “inactive” each time. Moreover, the Potency in [5] was 10 µM (active). The activation in assay [7] is 0.25% (inactive).
